Consider one sequence from paper PMC7862700, “An all-to-all approach to the identification of sequence-specific readers for epigenetic DNA modifications on cytosine”.

Common to all, as to test: DAPPL (digital affinity profiling via proximity ligation, sequencing); 10 mM Tris-HCl pH 7.5, 50 mM NaCl, 1 mM DTT, 4% glycerol, room temperature, 30 min; GST-TFs on glutathione beads, 16-mer random dsDNA library, 0.1% formaldehyde crosslink after washing; high values mean tight binding
One experiment deals with T1, FLI1 (Homo sapiens, UniProt Q01543 1-452).
T1 sequence: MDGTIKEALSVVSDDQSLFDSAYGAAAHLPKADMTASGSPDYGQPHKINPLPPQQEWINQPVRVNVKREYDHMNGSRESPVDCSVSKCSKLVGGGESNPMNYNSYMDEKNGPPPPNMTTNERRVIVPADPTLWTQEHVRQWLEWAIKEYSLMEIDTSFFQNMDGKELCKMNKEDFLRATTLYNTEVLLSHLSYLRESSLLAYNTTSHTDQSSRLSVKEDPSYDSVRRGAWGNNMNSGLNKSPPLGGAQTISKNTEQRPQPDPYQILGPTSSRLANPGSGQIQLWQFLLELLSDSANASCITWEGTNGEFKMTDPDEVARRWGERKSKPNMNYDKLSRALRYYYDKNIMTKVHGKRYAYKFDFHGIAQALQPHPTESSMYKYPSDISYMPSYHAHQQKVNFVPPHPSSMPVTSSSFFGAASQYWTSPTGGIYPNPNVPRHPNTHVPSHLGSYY
The following applies: protein: recombinant; tags: N-terminal GST; dsDNA, one strand shown. The essentials:
(§1)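 Sequencing on an Illumina NextSeq500 followed washing, crosslinking with 0.1% formaldehyde, proximity ligation (BsaI/T4 ligase, 1 h, 37 °C) and PCR amplification of pools that had been incubated for 30 min at room temperature with 200 nmole of a random double-stranded 16-mer DNA library in Tris/NaCl/DTT/glycerol buffer. Each pool held DNA-barcoded human transcription factors, expressed in yeast as GST fusions and captured on glutathione beads, plus a tag-only sample. Binding signal is a hexamer's read frequency for a factor divided by its frequency in the tag-only sample.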

Another experiment has as its target T2, ELK1 (Homo sapiens, UniProt P19419 1-428).
T2 sequence: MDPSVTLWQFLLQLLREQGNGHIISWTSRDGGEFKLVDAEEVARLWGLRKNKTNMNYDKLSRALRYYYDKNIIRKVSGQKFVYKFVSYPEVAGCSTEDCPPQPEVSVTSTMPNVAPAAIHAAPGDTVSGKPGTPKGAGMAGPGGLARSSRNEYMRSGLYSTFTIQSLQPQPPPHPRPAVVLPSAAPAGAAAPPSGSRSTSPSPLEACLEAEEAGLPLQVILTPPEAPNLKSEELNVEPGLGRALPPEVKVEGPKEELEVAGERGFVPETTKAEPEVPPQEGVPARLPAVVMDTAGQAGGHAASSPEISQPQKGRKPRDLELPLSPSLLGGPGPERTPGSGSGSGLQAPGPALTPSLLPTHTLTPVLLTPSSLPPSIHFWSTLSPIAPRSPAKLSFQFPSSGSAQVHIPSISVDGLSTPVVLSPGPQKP
The following applies: protein: recombinant; tags: N-terminal GST; dsDNA, one strand shown. The essentials: as §1

A further experiment has as its target T3, GABPA (Homo sapiens, UniProt Q06546 1-454).
T3 sequence: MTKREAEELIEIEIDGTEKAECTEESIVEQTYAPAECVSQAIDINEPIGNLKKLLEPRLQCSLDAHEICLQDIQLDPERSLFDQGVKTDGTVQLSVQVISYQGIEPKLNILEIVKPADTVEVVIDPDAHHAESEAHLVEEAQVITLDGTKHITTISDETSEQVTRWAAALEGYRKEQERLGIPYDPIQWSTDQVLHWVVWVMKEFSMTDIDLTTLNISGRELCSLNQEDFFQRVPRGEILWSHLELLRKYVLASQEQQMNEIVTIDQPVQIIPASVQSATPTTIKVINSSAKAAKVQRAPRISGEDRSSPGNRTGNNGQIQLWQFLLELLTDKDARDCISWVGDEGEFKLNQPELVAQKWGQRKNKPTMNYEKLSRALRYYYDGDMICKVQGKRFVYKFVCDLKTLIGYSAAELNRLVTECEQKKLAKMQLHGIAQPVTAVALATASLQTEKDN
Particulars: protein: recombinant; tags: N-terminal GST; dsDNA, one strand shown. Put shortly: as §1

In the next experiment the target is T4, ERG (Homo sapiens, UniProt P11308 1-479).
T4 sequence: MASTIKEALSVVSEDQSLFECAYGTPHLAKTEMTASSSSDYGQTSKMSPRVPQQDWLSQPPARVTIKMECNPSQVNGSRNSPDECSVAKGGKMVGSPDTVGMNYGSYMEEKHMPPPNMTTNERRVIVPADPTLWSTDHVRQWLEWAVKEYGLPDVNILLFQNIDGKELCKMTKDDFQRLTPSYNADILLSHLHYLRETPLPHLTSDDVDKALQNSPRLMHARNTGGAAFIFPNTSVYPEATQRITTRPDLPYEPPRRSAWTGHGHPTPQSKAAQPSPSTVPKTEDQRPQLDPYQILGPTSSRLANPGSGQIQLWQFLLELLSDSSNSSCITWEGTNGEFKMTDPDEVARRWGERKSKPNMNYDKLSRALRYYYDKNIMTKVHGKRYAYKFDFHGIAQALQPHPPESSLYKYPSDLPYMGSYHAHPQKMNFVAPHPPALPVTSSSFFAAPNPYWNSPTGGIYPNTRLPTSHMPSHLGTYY
Particulars: protein: recombinant; tags: N-terminal GST; dsDNA, one strand shown. The essentials: as §1

The target in the next experiment is ELF1 (Homo sapiens, UniProt P32519 1-619). Particulars: protein: recombinant; tags: N-terminal GST; dsDNA, one strand shown. The essentials: as §1
The next experiment deals with T5, EHF (Homo sapiens, UniProt Q9NZC4 1-300).
T5 sequence: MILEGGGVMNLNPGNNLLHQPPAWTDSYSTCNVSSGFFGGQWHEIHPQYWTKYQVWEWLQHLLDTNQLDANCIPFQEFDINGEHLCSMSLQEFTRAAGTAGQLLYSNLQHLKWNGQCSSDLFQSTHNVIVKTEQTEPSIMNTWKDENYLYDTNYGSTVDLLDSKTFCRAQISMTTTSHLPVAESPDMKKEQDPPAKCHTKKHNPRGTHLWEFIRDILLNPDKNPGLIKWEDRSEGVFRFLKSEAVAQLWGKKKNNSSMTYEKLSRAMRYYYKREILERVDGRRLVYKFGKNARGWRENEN
Particulars: protein: recombinant; tags: N-terminal GST; dsDNA, one strand shown. Put shortly: as §1

A further experiment addresses SPI1 (Homo sapiens, UniProt P17947 1-270). Particulars: protein: recombinant; tags: N-terminal GST; dsDNA, one strand shown. The essentials:
as §1

For another experiment, the target named is SPIB (Homo sapiens, UniProt Q01892 1-262). Particulars: protein: recombinant; tags: N-terminal GST; dsDNA, one strand shown. Put shortly: as §1
The next experiment deals with T6, ELK3 (Homo sapiens, UniProt P41970 1-407).
T6 sequence: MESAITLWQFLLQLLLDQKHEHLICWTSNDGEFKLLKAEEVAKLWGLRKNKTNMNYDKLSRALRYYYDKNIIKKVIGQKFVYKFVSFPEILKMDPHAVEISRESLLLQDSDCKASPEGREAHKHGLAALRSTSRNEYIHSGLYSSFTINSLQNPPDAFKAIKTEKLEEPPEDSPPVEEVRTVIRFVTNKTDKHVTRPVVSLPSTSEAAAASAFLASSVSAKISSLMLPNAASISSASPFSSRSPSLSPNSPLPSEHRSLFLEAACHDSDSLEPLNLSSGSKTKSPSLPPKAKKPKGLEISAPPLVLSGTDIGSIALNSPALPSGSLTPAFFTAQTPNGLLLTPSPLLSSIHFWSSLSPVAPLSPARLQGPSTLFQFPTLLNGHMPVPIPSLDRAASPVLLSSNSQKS
The following applies: protein: recombinant; tags: N-terminal GST; dsDNA, one strand shown. Put shortly:
as §1

A further experiment deals with T7, FEV (Homo sapiens, UniProt Q99581 1-238).
T7 sequence: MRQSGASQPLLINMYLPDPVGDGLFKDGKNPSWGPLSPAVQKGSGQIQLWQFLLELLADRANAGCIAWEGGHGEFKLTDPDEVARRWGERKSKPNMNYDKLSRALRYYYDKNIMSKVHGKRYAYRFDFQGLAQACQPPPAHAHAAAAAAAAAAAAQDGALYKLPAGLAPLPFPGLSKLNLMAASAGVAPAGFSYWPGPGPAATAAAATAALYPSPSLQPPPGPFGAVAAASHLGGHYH
Particulars: protein: recombinant; tags: N-terminal GST; dsDNA, one strand shown. The essentials:
as §1

The target in the next experiment is ETV5 (Homo sapiens, UniProt P41161 1-510). Particulars: protein: recombinant; tags: N-terminal GST; dsDNA, one strand shown. Put shortly: as §1
The target in the next experiment is HSF1 (Homo sapiens, UniProt Q00613 1-529). Particulars: protein: recombinant; tags: N-terminal GST; chain copies: 3; dsDNA, one strand shown. The essentials: as §1
For the next experiment, the target named is T8, SPIC (Homo sapiens, UniProt Q8N5J4 1-248).
T8 sequence: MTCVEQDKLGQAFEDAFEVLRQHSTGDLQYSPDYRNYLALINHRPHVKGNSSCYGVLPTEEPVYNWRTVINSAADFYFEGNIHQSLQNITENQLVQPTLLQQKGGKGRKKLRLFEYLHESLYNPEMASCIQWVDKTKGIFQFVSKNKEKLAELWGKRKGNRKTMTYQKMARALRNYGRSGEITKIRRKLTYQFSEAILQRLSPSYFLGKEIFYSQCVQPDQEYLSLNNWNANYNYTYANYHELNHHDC
Particulars: protein: recombinant; tags: N-terminal GST; dsDNA, one strand shown. Put shortly:
as §1

The next experiment has as its target ELF4 (Homo sapiens, UniProt Q99607 1-663). The following applies: protein: recombinant; tags: N-terminal GST; dsDNA, one strand shown. The essentials: as §1
The target in the next experiment is T9, ELK4 (Homo sapiens, UniProt P28324-2 1-405).
T9 sequence: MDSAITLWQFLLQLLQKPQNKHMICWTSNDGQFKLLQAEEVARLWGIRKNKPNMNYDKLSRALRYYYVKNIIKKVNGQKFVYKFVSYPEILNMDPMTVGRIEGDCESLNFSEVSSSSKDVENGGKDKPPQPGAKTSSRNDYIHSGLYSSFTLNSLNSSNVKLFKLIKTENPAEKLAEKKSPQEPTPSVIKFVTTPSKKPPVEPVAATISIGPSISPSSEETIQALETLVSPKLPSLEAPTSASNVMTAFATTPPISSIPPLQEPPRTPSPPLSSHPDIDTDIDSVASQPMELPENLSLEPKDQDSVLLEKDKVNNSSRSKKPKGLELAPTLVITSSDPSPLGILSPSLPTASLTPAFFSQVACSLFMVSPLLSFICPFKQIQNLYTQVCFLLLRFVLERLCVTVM
The following applies: protein: recombinant; tags: N-terminal GST; dsDNA, one strand shown. Put shortly: as §1

The target of a further experiment is T10, ETV2 (Homo sapiens, UniProt O00321 1-342).
T10 sequence: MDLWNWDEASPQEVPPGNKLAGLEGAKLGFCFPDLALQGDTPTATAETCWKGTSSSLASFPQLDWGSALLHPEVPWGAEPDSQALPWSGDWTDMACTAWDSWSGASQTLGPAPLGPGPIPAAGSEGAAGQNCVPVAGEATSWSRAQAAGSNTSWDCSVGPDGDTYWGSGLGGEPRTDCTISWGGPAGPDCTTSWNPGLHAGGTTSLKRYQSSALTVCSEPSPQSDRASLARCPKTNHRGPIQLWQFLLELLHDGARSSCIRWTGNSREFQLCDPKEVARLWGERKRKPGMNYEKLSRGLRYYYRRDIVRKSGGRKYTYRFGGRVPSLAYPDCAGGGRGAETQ
Particulars: protein: recombinant; tags: N-terminal GST; dsDNA, one strand shown. The essentials: as §1

The target in another experiment is T11, ELF3 (Homo sapiens, UniProt P78545 1-371).
T11 sequence: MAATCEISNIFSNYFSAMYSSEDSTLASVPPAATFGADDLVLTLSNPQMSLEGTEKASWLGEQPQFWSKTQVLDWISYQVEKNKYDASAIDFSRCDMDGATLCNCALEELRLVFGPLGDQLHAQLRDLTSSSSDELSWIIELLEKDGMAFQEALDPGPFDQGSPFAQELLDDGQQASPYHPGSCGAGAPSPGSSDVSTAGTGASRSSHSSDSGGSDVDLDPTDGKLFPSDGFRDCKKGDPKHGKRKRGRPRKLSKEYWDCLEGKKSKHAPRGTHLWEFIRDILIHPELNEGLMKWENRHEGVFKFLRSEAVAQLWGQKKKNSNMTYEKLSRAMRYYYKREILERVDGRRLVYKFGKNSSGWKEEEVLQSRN
Particulars: protein: recombinant; tags: N-terminal GST; dsDNA, one strand shown. Put shortly:
as §1

In another experiment the target is ETV1 (Homo sapiens, UniProt P50549 1-477). The following applies: protein: recombinant; tags: N-terminal GST; dsDNA, one strand shown. Put shortly: as §1
ETV1, sequence (P50549 whole entry): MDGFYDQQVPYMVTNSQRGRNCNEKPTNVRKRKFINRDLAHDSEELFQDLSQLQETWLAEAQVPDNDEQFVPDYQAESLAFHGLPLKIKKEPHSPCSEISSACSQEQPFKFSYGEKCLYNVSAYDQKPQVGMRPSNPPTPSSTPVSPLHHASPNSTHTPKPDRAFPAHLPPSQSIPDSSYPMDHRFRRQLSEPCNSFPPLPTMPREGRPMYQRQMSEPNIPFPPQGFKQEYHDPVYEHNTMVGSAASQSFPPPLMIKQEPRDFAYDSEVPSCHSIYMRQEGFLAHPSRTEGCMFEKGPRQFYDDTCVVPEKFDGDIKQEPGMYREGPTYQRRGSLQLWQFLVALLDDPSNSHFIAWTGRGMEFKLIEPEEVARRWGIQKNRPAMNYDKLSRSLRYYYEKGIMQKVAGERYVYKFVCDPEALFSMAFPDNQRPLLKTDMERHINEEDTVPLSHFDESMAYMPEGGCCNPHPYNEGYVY

HSF1, sequence (Q00613 whole entry): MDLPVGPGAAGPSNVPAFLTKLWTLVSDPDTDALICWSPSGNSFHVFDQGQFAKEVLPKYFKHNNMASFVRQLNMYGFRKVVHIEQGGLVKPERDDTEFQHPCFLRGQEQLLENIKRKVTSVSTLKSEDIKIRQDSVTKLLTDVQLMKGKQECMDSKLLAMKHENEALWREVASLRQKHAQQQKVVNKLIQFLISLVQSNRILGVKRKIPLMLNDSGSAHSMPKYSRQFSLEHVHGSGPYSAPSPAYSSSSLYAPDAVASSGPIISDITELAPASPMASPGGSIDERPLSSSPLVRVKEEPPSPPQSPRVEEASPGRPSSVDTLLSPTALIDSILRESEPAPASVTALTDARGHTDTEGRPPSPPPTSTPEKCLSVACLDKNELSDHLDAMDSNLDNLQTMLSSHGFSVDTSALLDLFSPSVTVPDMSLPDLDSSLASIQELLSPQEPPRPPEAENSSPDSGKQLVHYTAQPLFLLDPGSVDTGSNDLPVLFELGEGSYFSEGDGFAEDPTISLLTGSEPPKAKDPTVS
ETV5, sequence (P41161 whole entry): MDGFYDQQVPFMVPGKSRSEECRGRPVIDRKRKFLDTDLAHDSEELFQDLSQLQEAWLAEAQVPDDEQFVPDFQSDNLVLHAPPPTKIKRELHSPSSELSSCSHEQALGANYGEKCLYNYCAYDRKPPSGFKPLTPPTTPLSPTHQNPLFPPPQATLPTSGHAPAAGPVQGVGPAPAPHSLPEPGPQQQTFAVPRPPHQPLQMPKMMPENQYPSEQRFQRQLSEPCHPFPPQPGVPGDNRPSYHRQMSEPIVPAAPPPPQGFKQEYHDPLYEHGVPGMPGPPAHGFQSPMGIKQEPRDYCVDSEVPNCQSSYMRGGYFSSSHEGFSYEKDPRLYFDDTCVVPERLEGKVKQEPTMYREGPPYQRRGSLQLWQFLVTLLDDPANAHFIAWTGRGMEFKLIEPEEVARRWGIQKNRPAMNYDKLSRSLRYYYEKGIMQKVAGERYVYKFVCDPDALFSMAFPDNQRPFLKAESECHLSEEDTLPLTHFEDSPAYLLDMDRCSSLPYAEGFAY
ELF4, sequence (Q99607 whole entry): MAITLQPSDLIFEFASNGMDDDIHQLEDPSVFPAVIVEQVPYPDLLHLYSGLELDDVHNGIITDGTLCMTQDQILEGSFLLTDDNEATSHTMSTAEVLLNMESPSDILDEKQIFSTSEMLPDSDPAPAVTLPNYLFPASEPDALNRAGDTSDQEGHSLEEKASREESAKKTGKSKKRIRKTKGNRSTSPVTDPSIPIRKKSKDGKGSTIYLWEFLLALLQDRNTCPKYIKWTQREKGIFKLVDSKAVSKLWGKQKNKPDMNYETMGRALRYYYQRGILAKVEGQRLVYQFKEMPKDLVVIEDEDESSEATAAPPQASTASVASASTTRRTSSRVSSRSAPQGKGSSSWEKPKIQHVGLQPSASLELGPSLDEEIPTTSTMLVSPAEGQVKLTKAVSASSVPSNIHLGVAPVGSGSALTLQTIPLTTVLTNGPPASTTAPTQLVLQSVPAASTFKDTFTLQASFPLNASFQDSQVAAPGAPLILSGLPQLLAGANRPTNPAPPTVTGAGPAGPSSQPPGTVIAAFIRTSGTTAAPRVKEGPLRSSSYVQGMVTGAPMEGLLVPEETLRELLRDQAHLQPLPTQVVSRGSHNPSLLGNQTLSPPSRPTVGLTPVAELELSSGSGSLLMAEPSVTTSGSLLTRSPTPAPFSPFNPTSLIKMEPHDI
ELF1, sequence (P32519 whole entry): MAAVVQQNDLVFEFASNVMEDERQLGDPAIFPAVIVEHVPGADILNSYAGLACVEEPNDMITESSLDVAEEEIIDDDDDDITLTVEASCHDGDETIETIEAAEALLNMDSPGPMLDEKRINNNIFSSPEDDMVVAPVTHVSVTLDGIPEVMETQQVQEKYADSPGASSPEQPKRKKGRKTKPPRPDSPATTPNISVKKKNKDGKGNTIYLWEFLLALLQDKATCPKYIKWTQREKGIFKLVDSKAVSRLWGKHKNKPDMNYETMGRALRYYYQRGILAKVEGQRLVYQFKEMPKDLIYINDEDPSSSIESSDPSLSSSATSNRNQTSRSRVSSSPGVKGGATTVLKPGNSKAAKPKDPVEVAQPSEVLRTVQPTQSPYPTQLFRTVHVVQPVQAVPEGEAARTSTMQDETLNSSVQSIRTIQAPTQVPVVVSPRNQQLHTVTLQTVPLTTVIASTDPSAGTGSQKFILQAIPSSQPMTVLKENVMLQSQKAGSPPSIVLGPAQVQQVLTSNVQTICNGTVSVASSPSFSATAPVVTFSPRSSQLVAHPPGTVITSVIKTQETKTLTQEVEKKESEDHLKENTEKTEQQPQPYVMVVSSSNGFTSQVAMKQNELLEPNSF
SPIB, sequence (Q01892 whole entry): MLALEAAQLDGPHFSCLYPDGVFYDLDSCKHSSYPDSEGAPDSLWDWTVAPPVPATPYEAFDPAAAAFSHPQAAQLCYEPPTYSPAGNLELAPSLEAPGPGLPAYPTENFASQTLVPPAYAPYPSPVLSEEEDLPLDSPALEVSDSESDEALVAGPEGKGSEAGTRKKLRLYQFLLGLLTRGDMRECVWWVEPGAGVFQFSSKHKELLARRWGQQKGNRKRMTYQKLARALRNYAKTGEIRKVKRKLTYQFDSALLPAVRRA

As to CCACTG, the binding signal was 1.16 fold enrichment (6-mer frequency, TF over GST control) in the experiment with FLI1; 1.11 fold enrichment (6-mer frequency, TF over GST control) with ELK1; 1.25 fold enrichment (6-mer frequency, TF over GST control) in the experiment with GABPA; 1.23 fold enrichment (6-mer frequency, TF over GST control) in the experiment with ERG; 1.28 fold enrichment (6-mer frequency, TF over GST control) with ELF1; 1.19 fold enrichment (6-mer frequency, TF over GST control) with EHF. Further, the binding signal was 1.16 fold enrichment (6-mer frequency, TF over GST control) with SPI1; 1.15 fold enrichment (6-mer frequency, TF over GST control) in the experiment with SPIB; 1.2 fold enrichment (6-mer frequency, TF over GST control) with ELK3; 1.19 fold enrichment (6-mer frequency, TF over GST control) in the experiment with FEV; 1.15 fold enrichment (6-mer frequency, TF over GST control) in the experiment with ETV5; 1.08 fold enrichment (6-mer frequency, TF over GST control) in the experiment with HSF1. Further, the binding signal in the experiment with SPIC was 1.34 fold enrichment (6-mer frequency, TF over GST control); with ELF4, 1.2 fold enrichment (6-mer frequency, TF over GST control); in the experiment with ELK4, 1.18 fold enrichment (6-mer frequency, TF over GST control); in the experiment with ETV2, 1.17 fold enrichment (6-mer frequency, TF over GST control); with ELF3 it was 1.04 fold enrichment (6-mer frequency, TF over GST control); in the experiment with ETV1, 1.31 fold enrichment (6-mer frequency, TF over GST control).
